Results reported in PubChem BioAssay (NCI).
About 83,000 compounds went through this panel and 20% of them were active in at least one assay; those are over-represented in the sample as a whole.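 In brief: 96-well plates, 48 h treatment, single concentration, percent growth endpoint.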 Active and inactive are the calls of the source. Rule for the calls: active = growth percent below 10; inactive = the rest.

Key:
Experiment in all cases: NCI-60 one-dose screen, 48 h (100 = growth as untreated, 0 = no growth, -100 = all killed)
Settings in all cases: 10 µM
RPMI-8226 leukemia = tested on: RPMI-8226 leukemia
OVCAR-8 ovarian = tested on: OVCAR-8 ovarian
OVCAR-5 ovarian = tested on: OVCAR-5 ovarian
OVCAR-4 ovarian = tested on: OVCAR-4 ovarian
SK-OV-3 ovarian = tested on: SK-OV-3 ovarian
IGROV1 ovarian = tested on: IGROV1 ovarian
OVCAR-3 ovarian = tested on: OVCAR-3 ovarian
HS 578T breast = tested on: HS 578T breast
NCI/ADR-RES ovarian = tested on: NCI/ADR-RES ovarian
T-47D breast = tested on: T-47D breast

Measured: growth

Cc1cc(N(CCCNc2ccnc3cc(Cl)ccc23)Cc2ccc3c(c2)OCO3)nc(N2CCOCC2)n1
active: RPMI-8226 leukemia -29.6% | OVCAR-3 ovarian -6.27% | T-47D breast 0.442%
inactive: OVCAR-8 ovarian 31.7% | OVCAR-5 ovarian 77.4% | OVCAR-4 ovarian 23.1% | SK-OV-3 ovarian 90.5% | IGROV1 ovarian 10.9% | HS 578T breast 34.3% | NCI/ADR-RES ovarian 46.9%

NC1=NC(=O)C(c2ccccc2)(c2ccccc2)S1
inactive: RPMI-8226 leukemia 96.3% | OVCAR-8 ovarian 107% | OVCAR-5 ovarian 109% | OVCAR-4 ovarian 97% | SK-OV-3 ovarian 105% | IGROV1 ovarian 115% | OVCAR-3 ovarian 119% | HS 578T breast 108% | NCI/ADR-RES ovarian 109%

CCc1ccc2c(c1)N(CCO)C1=C(C(=O)OC1)C2c1cc(OC)c(OC)c(OC)c1 (stereo unspecified)
active: OVCAR-8 ovarian 8.75% | OVCAR-3 ovarian -57.6% | HS 578T breast 1.11% | NCI/ADR-RES ovarian -3.11%
inactive: RPMI-8226 leukemia 18.3% | OVCAR-5 ovarian 36.6% | OVCAR-4 ovarian 48.6% | SK-OV-3 ovarian 23.4% | IGROV1 ovarian 10.1% | T-47D breast 59.7%

CC(C)(C)NC/C(=C\c1ccccc1)C(=O)c1ccccc1
inactive: OVCAR-4 ovarian 30.7% | SK-OV-3 ovarian 57.9% | HS 578T breast 38.2%
active: RPMI-8226 leukemia -0.943% | OVCAR-8 ovarian -29.1% | OVCAR-5 ovarian -42.7% | IGROV1 ovarian 0.595% | OVCAR-3 ovarian -43.1% | NCI/ADR-RES ovarian -30.7%

O=C1C(c2ccccc2)C2C=CC(C2)N1O (stereo unspecified)
inactive: RPMI-8226 leukemia 81% | OVCAR-8 ovarian 104% | OVCAR-5 ovarian 119% | OVCAR-4 ovarian 116% | SK-OV-3 ovarian 106% | IGROV1 ovarian 108% | OVCAR-3 ovarian 112% | HS 578T breast 105% | NCI/ADR-RES ovarian 112% | T-47D breast 92.1%

N#CCCN(NC(=O)OCc1ccccc1)C(=O)OCc1ccccc1
inactive: RPMI-8226 leukemia 110% | OVCAR-8 ovarian 99% | OVCAR-5 ovarian 108% | OVCAR-4 ovarian 111% | SK-OV-3 ovarian 122% | IGROV1 ovarian 118% | OVCAR-3 ovarian 118% | HS 578T breast 103% | NCI/ADR-RES ovarian 105% | T-47D breast 109%

O=C1/C(=C\c2ccc(Cl)cc2)CN(C(=O)c2ccccc2)C/C1=C\c1ccc(Cl)cc1
inactive: OVCAR-5 ovarian 83.8% | OVCAR-4 ovarian 36% | SK-OV-3 ovarian 59.3% | NCI/ADR-RES ovarian 28.3% | T-47D breast 67.2%
active: RPMI-8226 leukemia -25% | OVCAR-8 ovarian 4.04% | IGROV1 ovarian 4.31% | OVCAR-3 ovarian -8.04% | HS 578T breast 5.5%

O=C(Nc1cccc(-n2cc(-c3ccncc3)c(-c3cc(O)cc(Cl)c3)n2)c1)c1cc(C(F)(F)F)cc(C(F)(F)F)c1
inactive: RPMI-8226 leukemia 32.1% | OVCAR-8 ovarian 39.6% | OVCAR-5 ovarian 70.7% | OVCAR-4 ovarian 59.6% | SK-OV-3 ovarian 68.8% | IGROV1 ovarian 73% | OVCAR-3 ovarian 15.2% | HS 578T breast 65.9% | NCI/ADR-RES ovarian 46.9% | T-47D breast 26.3%

O=C(c1ccc(Cl)cc1Cl)N1CCOCC1
inactive: RPMI-8226 leukemia 95.9% | OVCAR-8 ovarian 104% | OVCAR-5 ovarian 96% | OVCAR-4 ovarian 98.9% | SK-OV-3 ovarian 98.5% | IGROV1 ovarian 105% | OVCAR-3 ovarian 109% | HS 578T breast 107% | NCI/ADR-RES ovarian 96.5% | T-47D breast 92.3%

Clc1ccc(/C=C2\CCCC3=C2N=C2SC=NN2C3c2ccc(Cl)cc2)cc1 (stereo unspecified)
active: RPMI-8226 leukemia -12.1%
inactive: OVCAR-8 ovarian 91.4% | OVCAR-5 ovarian 107% | OVCAR-4 ovarian 92.1% | SK-OV-3 ovarian 109% | IGROV1 ovarian 104% | OVCAR-3 ovarian 112% | HS 578T breast 96.6% | NCI/ADR-RES ovarian 102% | T-47D breast 88.2%

O=[N+]([O-])c1cccc(N=Cc2ccc3c(c2)OCO3)c1
inactive: RPMI-8226 leukemia 104% | OVCAR-8 ovarian 97.3% | OVCAR-5 ovarian 116% | OVCAR-4 ovarian 104% | SK-OV-3 ovarian 110% | IGROV1 ovarian 109% | OVCAR-3 ovarian 112% | HS 578T breast 116% | NCI/ADR-RES ovarian 105% | T-47D breast 103%

COc1cc(/C=C2\CCCC3=C2N=C2SC=NN2C3c2cc(OC)c(OC)c(OC)c2)cc(OC)c1OC (stereo unspecified)
active: RPMI-8226 leukemia -22.5% | OVCAR-8 ovarian 9.84%
inactive: OVCAR-5 ovarian 91.9% | OVCAR-4 ovarian 47% | SK-OV-3 ovarian 57.4% | IGROV1 ovarian 29% | OVCAR-3 ovarian 29.3% | HS 578T breast 42.8% | NCI/ADR-RES ovarian 18.5% | T-47D breast 61.4%

Nc1c(C(=O)Nc2ccccc2Cl)sc2nc3c(cc12)C(=O)CCC3
inactive: RPMI-8226 leukemia 87.9% | OVCAR-8 ovarian 100% | OVCAR-5 ovarian 70.5% | OVCAR-4 ovarian 84.4% | SK-OV-3 ovarian 13.8% | IGROV1 ovarian 62.9% | OVCAR-3 ovarian 56.4% | HS 578T breast 40.8% | NCI/ADR-RES ovarian 57.2% | T-47D breast 75%

NC1(C(=O)O)CSSC1
inactive: RPMI-8226 leukemia 100% | OVCAR-8 ovarian 40.7% | OVCAR-5 ovarian 113% | OVCAR-4 ovarian 76.8% | SK-OV-3 ovarian 108% | IGROV1 ovarian 90% | OVCAR-3 ovarian 93% | HS 578T breast 53.6% | NCI/ADR-RES ovarian 59.8%

CCOCC(=O)C(C#N)c1ccc(Cl)c(Cl)c1 (stereo unspecified)
inactive: RPMI-8226 leukemia 88.9% | OVCAR-8 ovarian 101% | OVCAR-5 ovarian 96.6% | OVCAR-4 ovarian 91.3% | SK-OV-3 ovarian 100% | IGROV1 ovarian 101% | OVCAR-3 ovarian 110% | HS 578T breast 100% | NCI/ADR-RES ovarian 115% | T-47D breast 124%

CN(C)c1ccc(N=C2C=CC(=O)c3ccccc32)cc1
inactive: RPMI-8226 leukemia 65.4% | OVCAR-8 ovarian 76.3% | OVCAR-5 ovarian 88% | OVCAR-4 ovarian 71.5% | SK-OV-3 ovarian 95.4% | IGROV1 ovarian 88.6% | OVCAR-3 ovarian 23.8% | HS 578T breast 95.6% | NCI/ADR-RES ovarian 85.5% | T-47D breast 81.3%

Cc1[nH]nc2c1C(c1cnn(C)c1)C(C#N)=C(N)O2 (stereo unspecified)
inactive: RPMI-8226 leukemia 99.3% | OVCAR-8 ovarian 99.8% | OVCAR-5 ovarian 109% | OVCAR-4 ovarian 101% | SK-OV-3 ovarian 103% | IGROV1 ovarian 106% | OVCAR-3 ovarian 106% | HS 578T breast 104% | NCI/ADR-RES ovarian 108% | T-47D breast 96.4%

CC(C)(C)c1cc(Br)cc(C(C)(C)C)c1O
inactive: RPMI-8226 leukemia 93.9% | OVCAR-8 ovarian 103% | OVCAR-5 ovarian 111% | OVCAR-4 ovarian 112% | SK-OV-3 ovarian 101% | IGROV1 ovarian 115% | OVCAR-3 ovarian 108% | HS 578T breast 120% | NCI/ADR-RES ovarian 107% | T-47D breast 99.8%

O=S(=O)(NCCCNc1nccc(-c2c(-c3ccc(F)cc3)nc3sccn23)n1)c1ccc(F)cc1
inactive: RPMI-8226 leukemia 32.1% | OVCAR-8 ovarian 17.7% | OVCAR-5 ovarian 62.7% | OVCAR-4 ovarian 57.5% | SK-OV-3 ovarian 59.7% | IGROV1 ovarian 18.6% | OVCAR-3 ovarian 55.4% | HS 578T breast 66.8% | NCI/ADR-RES ovarian 31.3%
active: T-47D breast -2.52%

NC(=S)N=Nc1c(O)c2ccccc2c2ccccc12
inactive: RPMI-8226 leukemia 58.7% | OVCAR-8 ovarian 36% | OVCAR-5 ovarian 107% | OVCAR-4 ovarian 73.6% | SK-OV-3 ovarian 92.3% | IGROV1 ovarian 68.9% | OVCAR-3 ovarian 29.9% | HS 578T breast 62% | NCI/ADR-RES ovarian 27.1% | T-47D breast 68.3%

Cn1c(N)c(N=Nc2ccc(S(=O)(=O)Nc3nccs3)cc2)c(=O)n(C)c1=O
inactive: RPMI-8226 leukemia 100% | OVCAR-8 ovarian 100% | OVCAR-5 ovarian 115% | OVCAR-4 ovarian 106% | SK-OV-3 ovarian 103% | IGROV1 ovarian 91.2% | OVCAR-3 ovarian 103% | HS 578T breast 106% | NCI/ADR-RES ovarian 96%
active: T-47D breast -10.2%

O=C(NC(Cc1ccc(O)cc1)C(=O)N=Nc1c(O)[nH]c2ccccc12)c1ccccc1 (stereo unspecified)
inactive: RPMI-8226 leukemia 112% | OVCAR-8 ovarian 93.9% | OVCAR-5 ovarian 110% | OVCAR-4 ovarian 95.7% | SK-OV-3 ovarian 103% | IGROV1 ovarian 108% | OVCAR-3 ovarian 103% | HS 578T breast 101% | NCI/ADR-RES ovarian 98.7% | T-47D breast 107%

COc1ccc2c(c1)-c1c(c3cc(OC)ccc3n(CCN(C)C)c1=O)C2=O
inactive: OVCAR-5 ovarian 46.3% | SK-OV-3 ovarian 28.7% | HS 578T breast 25.7% | T-47D breast 63.8%
active: RPMI-8226 leukemia -14.9% | OVCAR-8 ovarian 4.46% | OVCAR-4 ovarian -28.3% | IGROV1 ovarian -25.6% | OVCAR-3 ovarian 6.8% | NCI/ADR-RES ovarian -1.87%

Cc1cc2ccccc2nc1-c1ccccc1F
inactive: RPMI-8226 leukemia 101% | OVCAR-8 ovarian 102% | OVCAR-5 ovarian 106% | OVCAR-4 ovarian 117% | SK-OV-3 ovarian 96.4% | IGROV1 ovarian 129% | OVCAR-3 ovarian 105% | HS 578T breast 106% | NCI/ADR-RES ovarian 112%

Nc1c(C(=O)Nc2ccccc2)sc2nc3c(cc12)C(O)CCC3 (stereo unspecified)
inactive: RPMI-8226 leukemia 11.6% | OVCAR-8 ovarian 31% | OVCAR-5 ovarian 57.1% | OVCAR-4 ovarian 61.3% | SK-OV-3 ovarian 18.7% | IGROV1 ovarian 29.4% | HS 578T breast 39.6% | NCI/ADR-RES ovarian 11.6% | T-47D breast 53.9%
active: OVCAR-3 ovarian -19.1%

CCN(CC)CCOc1nc2ccc(OC)cc2c2c1-c1ccc(OC)cc1C2=O
inactive: OVCAR-5 ovarian 49.3% | SK-OV-3 ovarian 30.9% | HS 578T breast 10.3% | T-47D breast 68.7%
active: RPMI-8226 leukemia -24.5% | OVCAR-8 ovarian -60.1% | OVCAR-4 ovarian -6.86% | IGROV1 ovarian -48.8% | OVCAR-3 ovarian -94.2% | NCI/ADR-RES ovarian 0.706%

CC(=O)[C@H]1CC[C@H]2[C@@H]3CCC4=CC(=O)C=C[C@]4(C)[C@H]3CC[C@]12C
inactive: RPMI-8226 leukemia 68% | OVCAR-8 ovarian 92.4% | OVCAR-5 ovarian 93.2% | OVCAR-4 ovarian 87.2% | SK-OV-3 ovarian 104% | IGROV1 ovarian 94.8% | OVCAR-3 ovarian 106% | HS 578T breast 96.2% | NCI/ADR-RES ovarian 98.4% | T-47D breast 86.8%

CC(=O)CSC(C)=O
inactive: RPMI-8226 leukemia 93.2% | OVCAR-8 ovarian 108% | OVCAR-5 ovarian 106% | OVCAR-4 ovarian 98% | SK-OV-3 ovarian 110% | IGROV1 ovarian 99.2% | OVCAR-3 ovarian 115% | HS 578T breast 101% | NCI/ADR-RES ovarian 111% | T-47D breast 103%
